This is an account of results in the emibetuzumab library of Makowski et al. (2022).

First the molecules themselves.
B1: VH:VL chains; a variant is named by its letters at X, in order (parent)
chain 1: QVQLVQSGAEVKKPGASVKVSCKASGYTFTDYXMHWVRQAPGQGLEWMGXVNPNXXXTTYNQKFEGRVTMTTDTSTSTAYMELRSLRSDDTAVYYCARXNXLDXWGQGTTVTVSS
chain 2: DIQMTQSPSSLSASVGDRVTITCSVSSSVSSIYLHWYQQKPGKAPKLLIYSTSNLASGVPSRFSGSGSGTDFTLTISSLQPEDFATYYCQVYSGYPLTFGGGTKVEIK

The other results are listed elsewhere or left out. How many sequences the whole screen found active is unknown.

This experiment covers variants of B1. As to the kind of experiment: yeast display scFab, FACS + sequencing. To be noted: with MET. In outline:
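Round-3 sorted and input populations from a heavy-chain CDR mutant scFab yeast library were deep sequenced in two replicates. Sorting used FACS on cells labelled for 3 h at room temperature with 1 nM HGFR-Fc and anti-Myc in PBSB with 1% milk, keeping the top 50% antigen-positive cells. Any sequence seen in both antigen-positive samples was called a binder, while one seen only in the input was called a non-binder.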
Take VRRTSAAS: the antigen binding call is given as “no binding”.
On to VKGAGAAS, for which the antigen binding call is listed as “no binding”.
For FRRGGAAS the value was “binds”; for VRRGGAAS, “binds”.
YRRGGAAS: the antigen binding call was “binds”.
Then DEGGTAGA, with “no binding”; and YRRGGSWV, with “binds”; and FRRRGSLV, with “binds”.
As for FGRRGAGV, the antigen binding call is on record as “no binding”.
Then YRRRGSVV, with “binds”; and YRRRGSLV, with “binds”; and YRRRGYLV, with “no binding”.
For YGETGFWY the value was “no binding”; for DKTKSDWV, “no binding”; for VAREGDLA, “no binding”.
Then AARADDVY, with “no binding”; and VRRRGSWV, with “binds”; and YRRRGSWV, with “binds”.
For YRRGGAWV, the antigen binding call is given as “binds”.
For VRRGGAWV the value was “no binding”; for VRGAGSWV, “no binding”; for YRRRGAWV, “binds”.
As to VTEEGSWV, the antigen binding call is listed as “no binding”.
Then DEGKDDVA, with “no binding”; and DTGGGDAY, with “no binding”.
DTTEASLV: the antigen binding call is listed as “no binding”.
Then FRGRDSVA, with “binds”; and FRGRSSVA, with “binds”; and DRGRDDVA, with “no binding”.
With FRGRDFVA, the antigen binding call is given as “no binding”.
Then DTGTSDLY, with “no binding”; and FARAGDWV, with “no binding”.
Then FRARGAGV, with “binds”.
As for FRARGAGS, the antigen binding call was “binds”.
Then FEAGDDGV, with “no binding”.
Then FRAGGVGV, with “no binding”; and FEATAAGS, with “no binding”.
For FRAGGAGV the value was “binds”.
On to VRAGDAGV, for which the antigen binding call is listed as “no binding”.
FRAGDAGV: the antigen binding call was “binds”.
For VKGRADWV the value was “no binding”; for FRAGGSSV, “binds”; for YRGRSAGY, “binds”.
Then YRGRTAAF, with “binds”; and YRGRTAAY, with “binds”.
Then YRERAAGY, with “binds”; and SAGRSDLV chain 1 R67H, with “no binding”.
For the variant SEARSDWV, the antigen binding call is on record as “no binding”.
Then AARADAGA, with “no binding”; and YRTRDAGY, with “binds”.
Then YRTRDDLY, with “no binding”; and YRGRSAAY, with “binds”; and YTKETAAD, with “no binding”.
Then FKGRSASY, with “no binding”; and YRGRTAAD, with “binds”.
As to YRGRSASY, the antigen binding call is reported as “binds”.
For YGKRDASY the value was “no binding”; for DKGGAVWT, “no binding”.
Then SEARSSSA, with “no binding”; and DTTKGDVV, with “no binding”.
Then DEGGTSSA, with “no binding”; and DTTRADVD, with “no binding”; and DRTGDSSS, with “binds”.
DRGGDSSS: the antigen binding call is on record as “binds”.
For DTTKSSSS the value was “no binding”; for DRGGDSLD, “no binding”; for DATGGSSS, “no binding”.
Then DRGGDDGS, with “no binding”; and DKGGSDVV, with “no binding”.
Then STRGADAV, with “no binding”; and DKEEADGV, with “no binding”.
For the variant VATGDSLV, the antigen binding call is given as “no binding”.
For FRAGGAWV the value was “binds”; for FRTGDDLV, “no binding”.
Then FRTGDAWV, with “binds”; and FRAGSAVV, with “binds”; and FRTGDDWV, with “no binding”.
Then FRTGDSLV, with “binds”; and SKTKSDVV, with “no binding”.
On to SAREGSSA, for which the antigen binding call is on record as “no binding”.
Then DEARGAGD, with “no binding”.
Then FRGRDVVV, with “no binding”; and FRRGGAWV, with “binds”.
For FATKGAWV the value was “no binding”; for FRTKGAWV, “binds”; for FRRGGAVV, “binds”.
As to AARETVGA, the antigen binding call is given as “no binding”.
Then STAESDLD, with “no binding”; and YRGRGFGY, with “binds”.
For YAAAAFGY the value was “no binding”.
Then YRGRGFGS, with “binds”; and YAGRSFGS, with “no binding”.
In the case of YAGRGFGF, the antigen binding call is on record as “no binding”.
As to YRGRGFGF, the antigen binding call is listed as “binds”.
Then YRGRGFAS, with “binds”; and DAGGGAVV, with “no binding”; and YATGDDVA, with “no binding”.
Consider DGGGNDLV, for which the antigen binding call is listed as “no binding”.
Then VATRGYLV, with “no binding”; and AARADDVD, with “no binding”; and DEGKGFGS, with “no binding”.
For YRGKGFGS the value was “binds”; for SRGKSFGS, “no binding”.
Then YRGRGVGF, with “binds”; and YAKEGDGV, with “no binding”.
Take VGKGDDAA: the antigen binding call was “no binding”.
For VRTEDASF the value was “no binding”.
Then YTTGSASF, with “no binding”; and YRGRGASF, with “binds”; and YRGRGSSF, with “binds”.
For FRTGDSAS the value was “binds”; for FRTGDAVS, “binds”.
For FRTGDDSF, the antigen binding call was “no binding”.
Then FRTGDAVF, with “binds”; and VTGGDSLV, with “no binding”.
Regarding FKTRDFAY, the antigen binding call is recorded as “no binding”.
Then VEKEGDVY, with “no binding”; and DATGGASD, with “no binding”.
Then YRRRGYVF, with “binds”.
Take YRAGGYVF: the antigen binding call is listed as “binds”.
On to YKRRSSVF, for which the antigen binding call is on record as “binds”.
For AKGEDSVF the value was “no binding”; for YRAGGYVD, “binds”; for YRRGGYVD, “no binding”.
For SEARSSSF the value was “no binding”; for YRRRGAVF, “binds”.
YRRRGSVF: the antigen binding call is “binds”.
VAGGAYLY: the antigen binding call is recorded as “no binding”.
Take DTATADWA: the antigen binding call is recorded as “no binding”.
For the variant YAARGAAV, the antigen binding call is “no binding”.
Then YGARNAAV, with “no binding”.
Then FRRGDAAV, with “binds”; and FRAGGAAV, with “binds”; and FRARGAAV, with “binds”.
Take YRARSAAV: the antigen binding call is “binds”.
